Whole data set: some 110,000 compounds, median “z-score” near -0.1, cut for the highest 2% near 2. What follows is part of a selection rich in the highest values, with near analogues and random picks from the rest. Active and inactive are the calls of the source.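 Rule for the calls: active = z-score in the third read window above 3 or below -3; inactive = the rest.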
Target: Metabotropic glutamate receptor 8 (Rattus norvegicus) (UniProt P70579)
Experiment: rat mGluR8 modulators via GIRK flux, primary screen, cell-based, thallium flux, HTS (AID 488969)
Conditions: HEK293 rat mGluR8, GIRK (G protein-gated inwardly rectifying potassium channel) thallium flux, FluoZin2; at 10 µM; stronger effect = higher value; submaximal glutamate (EC20) added with thallium

Metabotropic glutamate receptor 8 (Rattus norvegicus), sequence (P70579 whole entry, looked up): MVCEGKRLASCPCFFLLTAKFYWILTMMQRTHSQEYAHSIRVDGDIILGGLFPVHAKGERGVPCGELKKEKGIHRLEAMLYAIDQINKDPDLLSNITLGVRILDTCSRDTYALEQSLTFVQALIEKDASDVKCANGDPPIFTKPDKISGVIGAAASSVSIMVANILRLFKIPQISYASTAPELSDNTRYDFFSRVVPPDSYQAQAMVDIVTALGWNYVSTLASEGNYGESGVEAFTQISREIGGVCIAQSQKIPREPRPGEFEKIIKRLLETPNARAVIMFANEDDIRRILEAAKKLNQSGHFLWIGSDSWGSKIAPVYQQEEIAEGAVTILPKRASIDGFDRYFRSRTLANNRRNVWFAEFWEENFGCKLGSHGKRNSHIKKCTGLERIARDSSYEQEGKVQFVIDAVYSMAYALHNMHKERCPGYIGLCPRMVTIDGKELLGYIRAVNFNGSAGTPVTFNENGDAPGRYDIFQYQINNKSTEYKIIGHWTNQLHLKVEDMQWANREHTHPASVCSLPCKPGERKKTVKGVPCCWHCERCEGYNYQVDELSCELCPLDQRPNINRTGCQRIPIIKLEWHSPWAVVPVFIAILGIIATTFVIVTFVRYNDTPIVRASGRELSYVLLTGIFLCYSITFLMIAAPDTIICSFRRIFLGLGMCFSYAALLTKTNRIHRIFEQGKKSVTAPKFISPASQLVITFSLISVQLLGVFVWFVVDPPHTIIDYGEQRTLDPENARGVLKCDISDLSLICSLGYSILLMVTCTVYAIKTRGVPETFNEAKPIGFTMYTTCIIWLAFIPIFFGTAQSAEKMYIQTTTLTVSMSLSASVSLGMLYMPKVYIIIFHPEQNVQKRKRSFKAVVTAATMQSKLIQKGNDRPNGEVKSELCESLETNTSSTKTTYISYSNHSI

SMILES	z-score
O=C(c1ccc(F)cc1)C1CCN(C(=S)Nc2ccccc2)CC1	-0.612
C/C(=N\NC(=S)Nc1ccc(F)cc1)c1ccc2c(c1)OCCO2	6.87 (active)
CC1(C)N=C(N)N=C(N)N1c1ccc(F)cc1F	-0.421
O=C(/C=C/c1ccccn1)c1ccc(Br)cc1O	-0.442
CCOc1ccccc1N1CCN(C(=S)Nc2ccc(S(N)(=O)=O)cc2)CC1	-0.356
Cc1nn(CC(=O)Nc2ccc(S(=O)(=O)N(C)C)cc2)c(C)c1[N+](=O)[O-]	-0.0283
Cc1cccc(N=Cc2cc3c(cc2[N+](=O)[O-])OCO3)c1	-0.0653
COC(=O)c1cc2oc(C)cc2n1CC(=O)Nc1cc(C)cc(C)c1	-0.162
Cc1cccc(NC(=S)/N=C(\N)Nc2nc(C)c3ccc(C)cc3n2)c1	-0.215
COc1ccc(NC2=CC(c3ccc(OC)c(OC)c3)N(c3ccc(OC)cc3)C2=O)cc1 (stereo not given)	-0.044
CCCCOC(=O)c1ccc(NC(=O)c2nn(C)cc2Br)cc1	-0.112
COc1ccc(CC(=O)NCc2ccc3c(c2)OCO3)cc1	-0.347
CCNC(=O)NC(=O)C(C)Sc1nc2cc(C(=O)OC)ccc2c(=O)n1-c1ccccc1 (stereo not given)	0.204
CC1CCCN(C(=O)CN2CCN(C(=O)c3ccco3)CC2)C1 (stereo not given)	0.124
COc1ccc(OC(C)C(=O)Nc2ccccc2C(F)(F)F)cc1 (stereo not given)	-0.114
COc1ccccc1C(OC(=O)c1ccco1)C(=O)NC(C)(C)C (stereo not given)	-0.346
CC(=O)c1cn(CC(=O)NCc2ccc3c(c2)OCO3)c2ccccc12	-0.0873
CC(C)(C)NC(=O)C(c1ccc(F)cc1)N(Cc1ccco1)C(=O)Cn1nnc(-c2cccs2)n1 (stereo not given)	-0.585
O=C(c1ccco1)N1CCN(S(=O)(=O)c2ccc(S(=O)(=O)NC3CC3)cc2)CC1	-0.31
CCCn1c(=N)n(CC(O)COc2cccc(C)c2)c2ccccc21 (stereo not given)	3.74 (active)
Cc1ccc(C(=O)Nc2nc(-c3cccnc3)cs2)o1	-0.0733
CC(=O)/C=C(\C)Nc1ccc(-c2cnc(-c3ccccc3)o2)cc1	0.0863
O=C(CN1CCCC1)NC12CC3CC(CC(C3)C1)C2	-0.0651
CC(C)(C)N1CC2(c3ccccc3)CN(C(C)(C)C)CC(c3ccccc3)(C1)C2=O	1.19
CC(C)(C)C1CCC2(CC1)Nc1cccc3cccc(c13)N2	4.88 (active)
CCOc1ccc(NS(=O)(=O)c2ccc3c(c2)CCN3C(=O)C2CCC2)cc1	-0.102
CCOC(=O)C1=C(C)NC(C)=C(C(=O)OCC)C1C(=O)OCC(=O)N1c2ccccc2CC1C (stereo not given)	2.55
C/C=C/c1ccc(OCCCNCC(C)O)c(OC)c1 (stereo not given)	1.74

SMILES	z-score
CCN(CC)c1ccc(NC(=O)CN2CCN(S(=O)(=O)c3cc(Cl)ccc3OC)CC2)cc1	-0.269
CCCNC(=O)C1CCN(S(=O)(=O)c2ccc(-c3nn[nH]n3)cc2)CC1	-0.171
C=CCn1c(N)c(C(=O)Nc2ccc(C)c(C)c2)c2nc3ccccc3nc21	0.661
CCOC(=O)c1cc(CC)sc1NC(=O)c1cc(OC)c(OC)c(OC)c1	0.399
CC1CCCCC1NC(=O)COC(=O)c1ccc2c(c1Cl)C(=O)c1ccccc1C2=O (stereo not given)	-0.0566
O/N=C/c1cn(-c2ccccc2)nc1-c1ccc2c(c1)OCCO2	-0.458
CCCCn1nnnc1NCc1cccs1	-1.89
CCCC1Cc2nc(N3CCCCC3)c(C#N)cc2CO1 (stereo not given)	0.443
CC(C)CNC(=S)NC(=O)c1ccc(F)cc1	7.84 (active)
Cn1c2c(c(O)c(-c3ccccc3)c1=O)C(=O)CC(C)(C)C2	-0.119
Cc1cccc(SCc2noc(C(=O)NC(C)C)c2C(=O)O)c1	-0.0231
CC1CCN(C(=S)NCCc2ccccc2)CC1	-0.0312
Nc1ccccc1NC(=O)c1ccccc1N	0.194
CN(C1CCCCC1)S(=O)(=O)c1ccc(NC(=S)NC(=O)c2cccs2)cc1	2.93
CCc1ccc(N/C(SC)=C(/C#N)C(N)=O)cc1	0.119
COc1ccc(CCNC(=O)c2ccc(-c3ccc([N+](=O)[O-])cc3)o2)cc1OC	-0.544
Cc1ccc(NC(=O)CN(C)C(=O)CCOc2ccccc2C)cc1	1.66
O=C(CCC(=O)c1cccs1)Nc1ccc(F)c(F)c1F	0.32
COC(=O)c1ccccc1NC(=S)NC(=O)c1ccccc1	13.1 (active)
O=C(Cc1ccccc1)Nc1nc2ccccc2s1	0.548
CCn1c(SCc2nc(-c3ccccc3)no2)nnc1-c1ccco1	-0.421
Cc1c(NC(=O)CSc2ccccc2C(=O)Nc2cccnc2)c(=O)n(-c2ccccc2)n1C	2.06
CCOC(=O)CN1NC2(CCC(C(C)(C)C)CC2)NC1=S (stereo not given)	2.66
Cc1ccc(SC(=O)COc2ccccc2C)cc1	-0.399
C=CCn1c(COc2ccc(Cl)cc2)nnc1SCC(=O)N/N=C/c1cccc(O)c1	-0.279
Cc1c(NC(=O)C(C)OC(=O)c2cccs2)c(=O)n(-c2ccccc2)n1C (stereo not given)	0.0558
COc1ccc(NC(=O)NC23CC4CC(CC(C4)C2)C3)cc1OC	-0.136
